Screening results (PubChem)
Only some compounds are listed: those with a hit (about 0.74% of all), similar ones and a draw of the others.
LYPLA2 inh – LYPLA2 (human) inhibition in PME1 counter-screen. recombinant LYPLA2, FP-Rh probe fluorescence polarization. inhibition, % at 5.9 µM. 0.38% of 320,000 active. AID 2177;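 active means inhibition above the screen-wide mean plus 3 SD, limit set per campaign, cut at about 26% in these data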;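 further: 0% = LYPLA2 with DMSO and 100% = wells lacking LYPLA2 enzyme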
p97 inhibitor – human p97 ATPase inhibition | inhibition, % at 8 µM | recombinant p97 ATPase, Kinase-Glo ATP luminescence, 3 h | 0.42% of 220,000 active | AID 1481; in the data active means inhibition above about 15%;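 further: 0% = DMSO vehicle and 100% = wells lacking enzyme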
Target sequence (P55072 whole entry, looked up): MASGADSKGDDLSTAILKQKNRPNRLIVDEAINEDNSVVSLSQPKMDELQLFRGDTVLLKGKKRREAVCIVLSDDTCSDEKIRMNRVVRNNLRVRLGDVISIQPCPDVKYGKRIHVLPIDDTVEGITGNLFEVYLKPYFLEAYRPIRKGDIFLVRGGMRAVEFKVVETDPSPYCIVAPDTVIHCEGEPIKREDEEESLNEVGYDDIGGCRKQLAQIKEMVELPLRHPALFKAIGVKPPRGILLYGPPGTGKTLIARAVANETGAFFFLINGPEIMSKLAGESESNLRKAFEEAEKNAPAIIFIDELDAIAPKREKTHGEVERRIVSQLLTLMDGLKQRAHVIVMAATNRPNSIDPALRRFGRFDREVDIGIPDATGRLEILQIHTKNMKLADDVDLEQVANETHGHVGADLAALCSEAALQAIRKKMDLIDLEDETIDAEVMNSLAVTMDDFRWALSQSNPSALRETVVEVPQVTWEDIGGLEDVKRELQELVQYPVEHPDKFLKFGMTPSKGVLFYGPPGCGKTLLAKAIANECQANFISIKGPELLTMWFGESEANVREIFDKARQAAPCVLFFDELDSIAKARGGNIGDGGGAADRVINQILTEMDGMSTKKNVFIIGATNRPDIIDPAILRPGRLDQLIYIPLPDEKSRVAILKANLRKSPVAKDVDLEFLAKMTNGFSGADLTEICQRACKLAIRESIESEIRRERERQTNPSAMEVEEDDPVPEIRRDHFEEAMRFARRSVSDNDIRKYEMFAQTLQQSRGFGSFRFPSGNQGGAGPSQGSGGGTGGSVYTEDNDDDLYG
Redox H2O2 prof – compounds producing H2O2 with reducing agent – biochemical, NIH compound library profiling, artefact control for MLSCN library redox annotation, primary screen | DTT-dependent redox cycling H2O2, phenol red/HRP absorbance; 100% = 100 µM peroxide control, 0% = buffer | activation, % at 10 µM | 0.03% of 200,000 active;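 active means activation of at least 50% relative to the plate's high and low controls in the primary single-dose screen; inactive means activation below 50%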;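 further: compound incubated with DTT at 0.8 mM final as the reducing agent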
LYPLA1 inh – counter-screen for PME1 inhibitors: inhibitors of human LYPLA1. O75608. recombinant LYPLA1, FP-Rh probe fluorescence polarization. inhibition, % at 5.9 µM. 0.16% of 320,000 active. AID 2174;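 active means inhibition above the mean of all tested compounds plus 3 SD, set per campaign, cut at about 14% in these data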;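 further: inhibitors block serine hydrolase probe labeling of LYPLA1 so polarization falls; 0% = enzyme with DMSO and 100% = wells lacking LYPLA1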
Active calls of the source: *; . = no result given.

SMILES	LYPLA2 inh	p97 inhibitor	Redox H2O2 prof	LYPLA1 inh
CCOC(=O)CSc1n[nH]c(=S)s1	7.0	14.5*	.	-0.5
COc1ccc(NC(=O)CCl)cn1	-0.5	24.7*	.	0.7
CN(C)[C@@H]1C(=O)C(C(=O)NCN2CCCC2)=C(O)[C@@]2(O)C(=O)C3=C(O)c4c(O)cccc4[C@@](C)(O)C3CC12 (some centres undefined)	.	22.8*	0.6	.
CCOC(=O)CNC(=O)CSc1cc(C)nc2ccc(OC)cc12	-8.2	2.3	0.2	0.7
C#CCOCCOCCOCCNc1nc(N2CCN(C(=O)CCCCCCCCCCNC(=O)[C@H]([C@@H](C)CC)n3cc(CCCCN=C(N)N)nn3)CC2)nc(N2CCN(C(=O)CCCCCCCCCCNC(=O)[C@H](CO)n3cc(CCCCCN)nn3)CC2)n1	8.3	.	.	-5.8
CN(C#N)c1nc(Cl)nc(Nc2cccc(Cl)c2)n1	1.4	14.6*	-0.6	-2.5
O=C(c1ccc(-c2ccccc2)cc1)N1CCN(c2ccccc2)CC1	21.9	.	.	-0.3
Nc1c(C(=O)NC2CC2)sc2nc3c(c(-c4ccco4)c12)CC/C3=C/c1ccco1	2.1	28.4*	4.2	-8.7
C#CCOCCOCCOCCNc1nc(N2CCN(C(=O)CCCCCCCCCCNC(=O)[C@H]([C@@H](C)CC)n3cc(CCCCCN)nn3)CC2)nc(N2CCN(C(=O)CCCCCCCCCCNC(=O)[C@@H]([C@H](C)CC)n3cc(CCCCCN)nn3)CC2)n1	57.4*	.	.	6.9
COc1nc(OC)nc(Oc2ccc(Cl)cc2[N+](=O)[O-])n1	1.4	6.1	-0.3	-0.6
CCOc1ccc(Cn2c(=O)sc3ccccc32)cc1OC	6.3	2.5	.	2.7
Cc1cc(C)c(C#N)c(SCc2c(F)cccc2[N+](=O)[O-])n1	34.3*	-2.7	-0.5	3.5
CCOC(=O)C1CCN(c2nc(N)c3c(N)nc(SCC(=O)O)cc3c2C#N)CC1	.	54.7*	.	.
Cc1cccnc1NC(=O)c1ccc(COc2ccccc2)o1	6.7	.	.	4.4
CCc1cccc2c(C(=O)CCl)c[nH]c12	2.8	17.9*	0.4	-0.2
COCCn1c(C)cc(C(=O)COc2ccc(C)nc2[N+](=O)[O-])c1C	6.1	14.7*	0.6	5.2
COc1ccc(NC(=O)/C(Cl)=C(/Cl)S(=O)Cc2ccc(Cl)cc2)cn1 (centres undefined)	.	20.0*	10.1	.
Cc1nonc1NC(=O)CSc1nc2ccccc2[nH]1	-4.0	0.3	-2.1	-4.5
CC(=O)Oc1c(C)c(C)c2c(c1C)CC[C@@](C)(CCC[C@H](C)CCC[C@H](C)CCCC(C)C)O2	2.4	.	.	-2.9
O=C1c2cccnc2C(=O)N1Cc1ccc(S(=O)(=O)NCc2ccco2)s1	3.7	.	.	-4.0
COc1ccc(NC(=O)CCC(=O)OCC(=O)c2ccc(Oc3ccc([N+](=O)[O-])cc3)cc2)cc1	25.8*	4.0	1.0	1.5
O=C(NCc1ccccn1)c1ccc(OC2CCN(Cc3ccc(Cl)s3)CC2)cc1	7.6	.	.	-0.4
CC(=O)c1ccc(N2Cc3ccccc3C3(CCOCC3)C2=N)cc1	6.8	-2.0	-0.1	2.0
Cc1[nH][nH]c(=O)c1C(c1c(C)[nH][nH]c1=O)c1cn(Cc2cccc3ccccc23)c2ccccc12	4.4	26.7*	-4.5	-3.1
O=c1ccc2ccc(Oc3ccc(Cl)cc3[N+](=O)[O-])cc2o1	32.3*	-2.2	-0.9	10.7
SMILES	LYPLA2 inh	p97 inhibitor	Redox H2O2 prof	LYPLA1 inh
COc1ccc(/C=C2\CCCC3C2=NN(C(=O)CSc2n[nH]c(N)n2)C3c2ccc(OC)cc2)cc1 (centres undefined)	-1.5	14.7*	-0.1	-3.8
Cc1csc(SCCn2c(N3CCCC3)nc3c2c(=O)[nH]c(=O)n3C)n1	-1.4	14.5*	2.6	1.0
N#Cc1ccc(OCC(=O)NCC2COc3ccccc3O2)cc1 (centres undefined)	0.9	.	.	-0.9
N#Cc1c(N)sc(=S)c2c1CCN(Cc1ccccc1)C2	26.6*	.	.	17.7*
CC(C)CCN(C(=O)Nc1ccc(Cl)cc1)C1CCN(C(C)C)CC1	-6.6	3.4	-0.6	-2.6
N#C/C(=C(/O)CSc1ccccn1)c1nc2ccccc2s1	-4.8	-3.5	-1.9	-2.8
COC(=O)Cc1ccc(O)c(N)c1	0.8	0.7	-1.9	1.3
Oc1c(C=C2N=c3ccccc3=N2)sc(=S)n1-c1ccccc1	-5.1	7.3	-0.2	-0.8
Cc1cc(-c2csc(NC(=O)c3ccc(=O)[nH]c3)n2)c(C)n1Cc1ccco1	-15.4	51.4*	.	-25.3
COc1cccc(S(=O)(=O)NCc2ccc(C(=O)N3CCN(c4ccccc4)CC3)cc2)c1	20.2	.	.	2.1
Cc1[nH]c2c(C)cccc2c1CCNC(=O)c1ccc2c(c1[N+](=O)[O-])C(=O)c1ccccc1C2=O	8.2	14.6*	-3.2	-2.5
C#CCOCCOCCOCCNc1nc(N2CCN(C(=O)CCCCCCCCCCNC(=O)[C@H]([C@@H](C)CC)n3cc(CCCCN=C(N)N)nn3)CC2)nc(N2CCN(C(=O)CCCCCCCCCCNC(=O)[C@H]([C@@H](C)CC)n3cc(CCCCN=C(N)N)nn3)CC2)n1	32.7*	.	.	-2.5
O=S(=O)(c1ccc2oc(=S)[nH]c2c1)N1CCOCC1	3.1	.	.	0.1
Cc1ccc(OCCSc2nc3ccccc3n2CC(=O)O)cc1	-5.5	.	.	-3.9
CCCCC(=O)NNC(=O)c1c(O)c2ccccc2[nH]c1=O	6.5	-7.7	.	-0.9
COc1cccc(NC(=O)C2CC(=O)N(C)C(=Nc3cccc(F)c3)S2)c1 (centres undefined)	5.4	5.2	-0.1	-6.9
COc1ccc(C(C[N+](=O)[O-])c2c(C)[nH]n(-c3ccccc3)c2=O)cc1 (centres undefined)	5.1	.	.	0.9
Cc1nc2c(C(=O)NCc3ccccc3Cl)c[nH]n2c(=O)c1Cl	1.8	14.7*	-3.7	-1.9
O=C(CCNS(=O)(=O)c1cccc2nonc12)N1CCN(c2cccc(Cl)c2)CC1	47.8*	-5.2	0.5	2.8
Cc1ccc(Cn2c(C(C)Nc3nc(C)cs3)nc3cc(Cl)c(Cl)cc32)cc1 (centres undefined)	0.4	.	.	-0.2
Cc1ccnc(Sc2ccc([N+](=O)[O-])cc2[N+](=O)[O-])n1	0.9	15.9*	-1.1	-3.3
N#CC1(NC(=O)Cn2ncc(Cl)c(Cl)c2=O)CCCCC1	8.1	.	.	-3.1
CC1CCN(c2c(NCc3ccc(C(=O)N4CCN(C5CCCCC5)CC4)cc3)c(=O)c2=O)CC1	10.2	6.1	0.2	3.0
Cc1[nH]n(-c2ccccc2)c(=O)c1C(c1ccc(O)c([N+](=O)[O-])c1)c1c(C)[nH]n(-c2ccccc2)c1=O	1.9	14.6*	-4.5	0.9
CC1(OC(=O)c2ccc(Cl)nc2)C(=O)C=C2C=C(C3CC3)OC=C2C1=O (centres undefined)	20.5	.	.	21.0*
COC(=O)c1ccccc1NC(=S)NC(=O)c1cccc2ccccc12	4.9	33.8*	-13.0	2.2
